Bioassay records as filed in PubChem BioAssay.
Shown are actives, neighbours in structure and some others; about 1.3% of the full set was active somewhere.
RecA intein inh = Mtb RecA intein splicing inhibition | inhibition, % (test concentration not listed) | 290,000 compounds, 0.75% hits | AID 2221 | P9WHJ3 | cell-free RecA intein splicing, fluorescence; in the data active = inhibition above about 30%;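 note: 0% = vehicle wells and 100% = reference inhibitor control wells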
BJeLR viability = kills HRASV12-expressing BJeLR cells; BJeLR (HRASV12) viability, CellTiter-Glo ATP luminescence, 48 h; inhibition, % (concentration not given with the values); 300,000 compounds, 0.17% hits; AID 1554; in the data active = inhibition above about 50%
Rv3671c protease = inhibitors of M. tuberculosis serine protease Rv3671c; P9WHR9; inhibition, % at 5.96 µM; 320,000 compounds, 0.048% hits; AID 2606; in the data active = inhibition above about 38%;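 note: extracellular domain of Rv3671c used as enzyme; 0% = enzyme with DMSO and 100% = no enzyme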
Target sequence (P9WHR9 whole entry, looked up, the tested form may be a part): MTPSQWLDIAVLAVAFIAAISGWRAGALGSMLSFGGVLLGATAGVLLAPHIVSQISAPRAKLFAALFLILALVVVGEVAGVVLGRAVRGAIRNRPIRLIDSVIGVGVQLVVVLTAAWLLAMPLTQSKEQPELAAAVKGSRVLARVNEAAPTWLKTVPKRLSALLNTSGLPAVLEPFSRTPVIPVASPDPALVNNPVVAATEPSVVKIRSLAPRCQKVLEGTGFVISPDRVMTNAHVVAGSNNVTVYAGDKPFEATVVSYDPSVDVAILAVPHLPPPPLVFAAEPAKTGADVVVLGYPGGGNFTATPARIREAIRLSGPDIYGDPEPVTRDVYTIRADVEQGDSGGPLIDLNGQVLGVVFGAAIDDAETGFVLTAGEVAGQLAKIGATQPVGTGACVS
FadD28 binding = blocks FadD28 binding to the bisubstrate probe; fluorescence polarization; inhibition, % at 12.5 µM; 360,000 compounds, 0.22% hits; in the data active = inhibition above about 8.5%, passing the limit was not always enough
UGM FP inh = Mtb UDP-galactopyranose mutase inhibition. P9WIQ1. purified UGM, fluorescence polarization probe displacement. inhibition, % at 10 µM. 320,000 compounds, 0.06% hits. AID 504406; in the data active = inhibition above about 10%, passing the limit was not always enough
PrP UTR inh = suppresses PrP 5' UTR mRNA reporter expression | cell-based PrP 5' UTR mRNA reporter, plate reader | inhibition, % (no concentration beside the values) | 340,000 compounds, 0.35% hits | AID 488862; in the data active = inhibition above about 52%; note: 0 = median of the neutral control wells
GFP chromo cs = counter-screen: blocks GFP chromophore formation. EC50, µM. cell-free GFP chromophore formation, fluorescence. 2,100 compounds, 83% hits. shares compounds with RecA intein inh; call rule not given here
Active calls of the source: *; . = not tested or not shown.

SMILES	RecA intein inh	BJeLR viability	Rv3671c protease	FadD28 binding	UGM FP inh	PrP UTR inh	GFP chromo cs
C#CCOCCOCCOCCNc1nc(N2CCOCC2)nc(N2CCN(C(=O)CCCCCCCCCCNC(=O)[C@H]([C@@H](C)CC)n3cc(CCCCN=C(N)N)nn3)CC2)n1	.	.	-6.8	-3.4	0.9	-9.6	.
CCCCCOP(=O)(OCCCCC)C1(NS(=O)(=O)c2ccccc2)C=CC(=O)c2ccccc21 (configuration not stated)	80.5*	-1.0	-16.8	-3.4	-3.1	-14.0	6.7*
Cc1ccc(/C=C2/SC(=S)N(CCCC(=O)Nc3cc([N+](=O)[O-])ccc3O)C2=O)cc1	-0.7	-4.7	-0.4	-2.1	-3.9	-12.9	.
CNC(=O)c1ccsc1NC(=O)c1ccccc1	0.9	-4.3	2.9	-1.7	7.3	-9.4	.
Oc1ccc(NC(=S)N=Nc2c(O)[nH]c3ccc(Br)cc23)cc1	67.5*	4.2	.	1.7	.	-7.8	>38
Cc1cc(=O)n(-c2ccc(C(=O)O)cc2)[nH]1	93.9*	1.3	-138.5	-2.3	0.7	-10.9	2.83*
O=C(NCCc1ccccc1)C(c1cccs1)N(C(=O)CCl)c1ccc(Cl)cc1 (configuration not stated)	73.6*	117.2*	-5.5	-1.4	-0.3	-3.0	0.51*
CC1=NN(c2ccccc2)C(=O)/C1=C\c1cn(CCC#N)nc1-c1ccc(Cl)cc1	37.3*	1.7	-121.7	-3.7	-0.6	-4.0	10.3*
Oc1ccccc1N=N/C(=N/Nc1ccccc1O)c1ccccc1	-1.6	-1.5	1.0	-0.3	1.9	-16.2	.
CCN(c1ccccc1)S(=O)(=O)c1ccc(C(=O)N(CCCN(C)C)c2nc3c(C)cccc3s2)cc1	5.8	4.9	-0.3	-2.9	2.8	-25.7	.
COc1ccc(-c2cccc(N3CCN(c4ccccn4)CC3)n2)cc1OC	.	.	.	-1.4	.	.	.
Cc1[nH]n(-c2ccccc2)c(=O)c1C(c1ccc(C(=O)O)cc1)c1c(C)[nH]n(-c2ccccc2)c1=O	95.9*	4.0	-182.5	0.4	-2.3	-18.9	1.17*
Cc1ccc(-c2cc(=O)[nH][nH]2)c(C)c1	94.9*	-6.6	8.0	-1.5	1.5	-11.7	2.94*
Cc1cccc(/C=N/n2c(C3CCCCC3)n[nH]c2=S)c1	-0.4	-1.1	-7.5	10.6*	1.6	-8.4	.
O=C(CCl)N1N=C(c2ccco2)CC1c1cccs1 (configuration not stated)	67.2*	18.9	1.4	1.5	0.3	-25.9	25.4*
Cc1ccc(C(=O)C(OC(=O)CN2C(=O)c3ccccc3C2=O)c2ccccc2)cc1C (configuration not stated)	30.8*	12.0	3.7	-0.4	-0.9	-9.7	>38
CCN1C(=NCCCOC(C)C)N[C@@H](CCc2ccccc2)[C@H](C(=O)NCCCOC(C)C)[C@H]1C	.	.	7.3	-0.5	3.1	2.0	.
O=[N+]([O-])c1cnc2ccccc2c1	0.3	-14.2	-1.2	-2.0	0.5	-12.6	.
O=C(O)c1cccc(NC2=C(n3nnc4ccccc43)C(=O)c3ccccc3C2=O)c1	77.9*	17.7	-52.0	-4.1	2.5	-35.8	1.92*
O=[N+]([O-])c1ccc(/C=N/Nc2nc(-c3ccccc3)c3cc(Br)ccc3n2)o1	6.1	3.0	1.6	-0.3	2.7	-15.1	.
Cc1ccc(C2=NN(C(=O)CCl)C(c3cccs3)C2)o1 (configuration not stated)	73.9*	11.1	-4.8	-4.3	-4.8	-15.8	4.63*
Cc1nn(-c2cccc(Cl)c2)c2c1C(c1ccncc1)C(C#N)=C(N)O2 (configuration not stated)	57.1*	1.5	-138.8	4.6	-1.0	-25.9	23*
CCOc1ccc(CN2CCN(CC3=Cc4cccc(OC)c4OC3)CC2CCO)cc1 (configuration not stated)	41.7*	-0.5	-3.6	-2.6	0.7	-7.5	>38
NC(c1csc(Nc2ccccn2)n1)C1CCCCC1 (configuration not stated)	.	.	.	-0.6	.	.	.
CCCNC(=O)c1nnsc1S(=O)c1ccc(Cl)cc1 (configuration not stated)	55.1*	-1.0	.	-1.2	.	-27.5	38.5*
SMILES	RecA intein inh	BJeLR viability	Rv3671c protease	FadD28 binding	UGM FP inh	PrP UTR inh	GFP chromo cs
O=[N+]([O-])c1cc(C(F)(F)F)ccc1NCCc1c[nH]c2ccccc12	-2.3	25.7	2.2	0.4	-0.2	-12.0	.
CN(N=Nc1cccc([N+](=O)[O-])c1)c1ccccc1	7.1	-6.8	-4.6	-0.7	-0.6	-39.8	.
Cc1nn(-c2ccccc2)c2c1C(c1ccco1)C(C#N)=C(N)O2 (configuration not stated)	68.1*	11.1	-23.1	-2.7	0.4	-17.1	17.8*
O=[N+]([O-])c1cc([N+](=O)[O-])c2cc3ccccc3nc2c1	92.7*	1.2	3.1	-3.0	3.0	-42.5	4.95*
O=C(N/N=C\c1ccc(-c2ccccc2[N+](=O)[O-])o1)C1COc2ccccc2O1 (configuration not stated)	32.6*	-17.2	-74.8	-3.9	0.8	-12.6	38.7*
COC1=C(c2ccccc2)C(=O)c2ccccc2C1=O	69.1*	.	-18.4	0.1	1.7	-29.7	14.2*
Cc1cnc(C(=O)OCC(=O)Nc2ccc(Oc3ccccc3)cc2)cn1	2.8	-3.5	-13.0	-1.8	2.0	-19.3	.
Nc1ncnc2c1ccn2[C@H]1CN(Cc2ccc(Cl)cc2)C[C@@H](CO)O1	.	.	.	-1.1	.	.	.
Cc1[nH]n(-c2ccccc2)c(=O)c1C(c1cccc([N+](=O)[O-])c1O)c1c(C)[nH]n(-c2ccccc2)c1=O	92.6*	-6.9	-197.8	0.1	0.0	-9.1	1.31*
COC(=O)CCC(=O)OC1(C)C(=O)C2=CN(CCN3CCOCC3)C(c3ccc(OC)cc3)=CC2=C(Br)C1=O (configuration not stated)	9.9	-12.0	-47.4	.	-1.1	.	.
CCNC(=O)C1(C)CCCN(C(=O)c2cc(-c3cccs3)oc2C)C1 (configuration not stated)	.	.	.	0.0	.	.	.
O=C(NCc1ccccc1)c1cc(C2COCCN2C(=O)OCCF)on1 (configuration not stated)	.	.	.	0.4	.	.	.
COc1ccc(-c2noc(-c3ccccc3C(=O)N3CCOCC3)n2)cc1	0.9	-21.0	5.3	1.4	-0.3	-8.1	.
O=C1C(Nc2ccc(O)cc2)=C/C(=N/S(=O)(=O)c2cccs2)c2ccccc21	96.5*	9.6	.	3.3	.	-9.2	0.192*
CCC1C(=O)N(c2nc(C)cc(C)n2)N=C1C (configuration not stated)	67.4*	9.5	-4.3	-3.2	2.2	-14.6	19.5*
CCCCN(C)c1c(C)nc2ccc(C(=O)NCc3ccc4c(c3)OCO4)cn12	.	.	.	-2.9	.	.	.
CCOc1ccc(-n2c(C)cc(C(=O)CCl)c2C)cc1	48.3*	43.9	3.3	-1.4	-1.2	-12.7	27.9*
COc1ccccc1NC(=O)C1=C(C)Nc2nnnn2C1c1ccncc1 (configuration not stated)	39.3*	-3.1	-2.0	-3.3	1.2	-11.6	>38
